This is a sample that favours compounds with a hit; in the whole collection about 2.1% have one here.
IEC-6 tox: counter-screen for KLF5 inhibitors: cytotoxicity in IEC-6 cells; inhibition, % at 5 µM; IEC-6 cytotoxicity, luminescence viability; AID 1825; 290,000 tested, 0.78% active; in the data active means inhibition above about 22%
Ba/F3 V617F tox: reduce viability of Ba/F3 cells dependent on JAK2V617F; Ba/F3 EpoR-JAK2V617F viability, ATP luminescence; inhibition, % at 5.6 µM; 220,000 tested, 1.1% active; AID 1446;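 active means inhibition above the campaign mean plus 3 SD over all tested compounds, cut at about 24% in these data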;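 further: cytokine-independent growth of Ba/F3 cells driven by EpoR plus mutant JAK2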
BaF3 tox: reduces parental Ba/F3 cell viability, JAK2V617F counter-screen; CellTiter-Glo ATP luminescence; 220,000 tested, 1.1% active; inhibition, % at 5.6 µM;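 active means inhibition above a per-campaign cutoff, the mean inhibition of all tested compounds plus 3 SD, cut at about 27% in these data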
KLF5 inhibitor: kruppel-like factor 5 inhibition; DLD-1 KLF5 promoter-luciferase reporter, luminescence; inhibition, % at 5 µM; 290,000 tested, 0.23% active; AID 1700;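 active means inhibition above a per-plate limit of that plate's mean compound inhibition plus 3 SD, cut at about 60% in these data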;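 further: higher means less KLF5 promoter-driven luciferase light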
APP 5UTR inh: APP translation inhibition; 190,000 tested, 0.82% active; SH-SY5Y APP 5'UTR-luciferase reporter, luminescence; inhibition, % at 2 µM; AID 1285;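 active means inhibition above a set limit, derived from the sample mean plus 3 SD, cut at about 45% in these data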
aSyn 5UTR inh: MLPCN primary screen, SNCA 5' untranslated region | alpha-synuclein 5'UTR reporter, inhibitor activity | inhibition, % (tested at 7.5 µM) | 300,000 tested, 0.82% active; in the data active means inhibition above about 60%;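 further: H4 neuroglioblastoma cells stably carrying SNCA 5'UTR luciferase fusion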
Hits are given with their value.

CCN(CC)c1ccc(/C=N/NC(=O)c2ccco2)cc1 was read as IEC-6 tox inactive, Ba/F3 V617F tox inactive, BaF3 tox inactive, KLF5 inhibitor inactive, APP 5UTR inh 49 and aSyn 5UTR inh inactive.
Screening Nc1ccc(N=Nc2ccccc2)c(N)n1 returned IEC-6 tox inactive, Ba/F3 V617F tox inactive, BaF3 tox inactive, KLF5 inhibitor inactive, APP 5UTR inh inactive and aSyn 5UTR inh inactive.
COc1ccc(-c2cn(-c3ccccc3)c3[n+]2CCS3)cc1 was read as IEC-6 tox inactive, Ba/F3 V617F tox 76, BaF3 tox 67, KLF5 inhibitor inactive, APP 5UTR inh inactive and aSyn 5UTR inh inactive.
Screening CCC(C)NC(=O)NC(=O)N(C1CCCCC1)S(C)(=O)=O (stereo unspecified) returned IEC-6 tox inactive, Ba/F3 V617F tox inactive, BaF3 tox inactive, KLF5 inhibitor inactive, APP 5UTR inh inactive and aSyn 5UTR inh inactive.
Cc1ccccc1OCC(=O)NNC(=O)CSc1nc(N)cc(N)n1 was read as IEC-6 tox inactive, Ba/F3 V617F tox inactive, BaF3 tox inactive, KLF5 inhibitor inactive, APP 5UTR inh inactive and aSyn 5UTR inh inactive.
For CN(C(=O)OC(C)(C)C)c1ccc(-c2nc3ccccc3s2)cc1 the results were aSyn 5UTR inh 104.
O=c1[nH]c2ccccc2c(O)c1-c1ccccc1[N+](=O)[O-] was read as IEC-6 tox inactive, Ba/F3 V617F tox inactive, BaF3 tox inactive, KLF5 inhibitor inactive, APP 5UTR inh inactive and aSyn 5UTR inh inactive.
Screening Nc1nc(N2CCN(c3ccccn3)CC2)nc2ccccc12 returned IEC-6 tox inactive, KLF5 inhibitor inactive and aSyn 5UTR inh inactive.
Screening Oc1ccc(/C=N/Nc2ccnc3cc(Cl)ccc23)cc1O returned IEC-6 tox inactive, Ba/F3 V617F tox 85, BaF3 tox 52, KLF5 inhibitor inactive and aSyn 5UTR inh inactive.
Screening CCn1c(=O)[nH]c2ccccc2c1=O returned IEC-6 tox inactive, Ba/F3 V617F tox inactive, BaF3 tox inactive, KLF5 inhibitor inactive, APP 5UTR inh inactive and aSyn 5UTR inh inactive.
For Cn1nc(-c2ccccn2)nc2c(=O)n(C)c(=O)nc1-2 the results were IEC-6 tox 99.3, Ba/F3 V617F tox 98.9, BaF3 tox 105.4, KLF5 inhibitor 105.1, APP 5UTR inh 59.3 and aSyn 5UTR inh 93.6.
O=C(Cc1cccs1)N/N=C/c1ccccc1 was read as IEC-6 tox inactive, Ba/F3 V617F tox inactive, BaF3 tox inactive, KLF5 inhibitor inactive and aSyn 5UTR inh inactive.
Screening Cc1ccc2ccc[n+](Cc3ccccc3)c2c1 returned aSyn 5UTR inh inactive.
`COc1cccc(CN(C)C(=O)c2cc(COc3ccc4ncccc4c3)on2)c1` gave IEC-6 tox inactive, Ba/F3 V617F tox 54, BaF3 tox 71, KLF5 inhibitor inactive, APP 5UTR inh inactive and aSyn 5UTR inh inactive.
Screening COc1ccc(C2C3=C(Nc4ncnn42)c2ccccc2CCC3)cc1 (stereo unspecified) returned IEC-6 tox inactive, Ba/F3 V617F tox inactive, BaF3 tox inactive, KLF5 inhibitor inactive, APP 5UTR inh inactive and aSyn 5UTR inh inactive.
Screening CN(c1ccccc1)S(=O)(=O)c1ccc(NC(=O)c2ccccc2)cc1 returned IEC-6 tox inactive, Ba/F3 V617F tox inactive, BaF3 tox inactive, KLF5 inhibitor inactive, APP 5UTR inh inactive and aSyn 5UTR inh inactive.
For COc1ccc(C2CC(c3cccs3)=NN2C(=O)CSc2nc3c(cnn3-c3ccccc3)c(=O)[nH]2)cc1 (stereo unspecified) the results were IEC-6 tox inactive, Ba/F3 V617F tox inactive, BaF3 tox inactive, KLF5 inhibitor inactive, APP 5UTR inh inactive and aSyn 5UTR inh inactive.
Screening CNS(=O)(=O)c1cc(Nc2ncnc3sccc23)ccc1C returned IEC-6 tox inactive, KLF5 inhibitor inactive and aSyn 5UTR inh inactive.
`c1ccc(-c2noc(C3CCC3)n2)nc1` gave IEC-6 tox inactive, Ba/F3 V617F tox inactive, BaF3 tox inactive, KLF5 inhibitor inactive and aSyn 5UTR inh inactive.
For C/C(=N\NC(=O)c1ccccc1)c1nc2ccccc2n1C the results were IEC-6 tox inactive, Ba/F3 V617F tox inactive, BaF3 tox inactive, KLF5 inhibitor inactive, APP 5UTR inh inactive and aSyn 5UTR inh 62.
`CCOC(=O)c1c(C)n(-c2ccc(C)cc2)c2ccc(OCC(O)CNCC3CCCO3)cc12` (stereo unspecified) gave IEC-6 tox inactive, Ba/F3 V617F tox inactive, BaF3 tox inactive, KLF5 inhibitor inactive, APP 5UTR inh inactive and aSyn 5UTR inh 75.
`O=C(CSc1nnc(COc2ccc(Cl)cc2)o1)N1CCCC1` gave IEC-6 tox inactive, KLF5 inhibitor inactive and aSyn 5UTR inh inactive.
Screening Cc1ccc(-c2c[n+](Cc3cccc(Cl)c3)c3n2CCC3)cc1 returned IEC-6 tox inactive, Ba/F3 V617F tox 82.4, BaF3 tox 75.3, KLF5 inhibitor inactive and aSyn 5UTR inh inactive.
`COc1cc(OC)c(CN2CCC(Cc3ccccc3)CC2)cc1Br` gave IEC-6 tox inactive, KLF5 inhibitor inactive and aSyn 5UTR inh inactive.
`COC(=O)c1cccc(Nc2ncnc3ccc(C)cc23)c1` gave IEC-6 tox inactive, Ba/F3 V617F tox inactive, BaF3 tox inactive, KLF5 inhibitor inactive, APP 5UTR inh inactive and aSyn 5UTR inh inactive.
Nc1c(C(=O)Nc2ccc(S(=O)(=O)N3CCCC3)cc2)sc2nc3ccc(OC(F)(F)F)cc3cc12 was read as IEC-6 tox inactive, Ba/F3 V617F tox inactive, BaF3 tox inactive, KLF5 inhibitor inactive, APP 5UTR inh 72.6 and aSyn 5UTR inh 109.2.
Cc1ccc(-c2cnn(-c3ccccc3)c2N)cc1 was read as IEC-6 tox inactive, KLF5 inhibitor inactive and aSyn 5UTR inh inactive.
`Cc1ccc(OCCn2c(NC(=O)c3ccco3)nc3ccccc32)cc1` gave IEC-6 tox inactive, Ba/F3 V617F tox inactive, BaF3 tox inactive, KLF5 inhibitor inactive, APP 5UTR inh inactive and aSyn 5UTR inh 67.2.
`Cn1nc(-c2ccc(N3CCOCC3)c(NS(=O)(=O)c3ccc(Cl)cc3)c2)c2ccccc2c1=O` gave IEC-6 tox inactive, Ba/F3 V617F tox inactive, BaF3 tox inactive, KLF5 inhibitor inactive and APP 5UTR inh inactive.
For CSc1nc2ccccc2n1Cc1c(Cl)cccc1Cl the results were IEC-6 tox inactive, Ba/F3 V617F tox inactive, BaF3 tox 30, KLF5 inhibitor inactive, APP 5UTR inh inactive and aSyn 5UTR inh inactive.
For CCN1CCc2c(sc(N)c2C#N)C1 the results were IEC-6 tox inactive, Ba/F3 V617F tox inactive, BaF3 tox inactive, KLF5 inhibitor inactive, APP 5UTR inh 66 and aSyn 5UTR inh inactive.
Screening CC(=O)Nc1ccc(S(=O)(=O)NC2=C(N3CCN(C)CC3)C(=O)c3ccccc3C2=O)cc1 returned IEC-6 tox inactive, KLF5 inhibitor inactive and aSyn 5UTR inh 70.6.

High-throughput results as filed in PubChem BioAssay.
